Test results reported in PubChem BioAssay AID2013 (Sanford-Burnham Center for Chemical Genomics, 2009).
Out of some 290,000 compounds screened, about 370 (0.13%) were called active. The entries come from a sample that favours actives as a whole. Measured potencies and affinities stand elsewhere. Values without a mark were called inactive.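 Rule for the calls: active = spots per cell inhibited over 60%, with over 100 cells counted and total cytoplasm intensity under 500,000; inconclusive = wells with under 100 cells, flagged as likely toxic; inactive = the rest.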

Target: G-protein coupled receptor 55 (Homo sapiens) (UniProt Q9Y2T6)
Sequence (Q9Y2T6 whole entry, looked up): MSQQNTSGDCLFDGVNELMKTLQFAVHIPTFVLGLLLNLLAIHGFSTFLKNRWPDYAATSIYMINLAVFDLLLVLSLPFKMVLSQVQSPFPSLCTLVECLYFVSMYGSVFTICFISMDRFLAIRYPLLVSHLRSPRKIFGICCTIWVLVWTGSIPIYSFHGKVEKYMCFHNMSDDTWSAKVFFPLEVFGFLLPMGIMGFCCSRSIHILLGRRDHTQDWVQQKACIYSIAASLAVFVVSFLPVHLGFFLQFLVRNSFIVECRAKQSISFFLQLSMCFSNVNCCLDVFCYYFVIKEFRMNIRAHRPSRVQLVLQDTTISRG
Assay: GPR55 antagonists blocking LPI-driven arrestin recruitment, primary screen, imaging, U2OS, beta-arrestin-GFP, LPI agonist (AID 2013);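 note: U2OS cells stably carrying GPR55 and arrestin-GFP stimulated by 5 µM LPI near EC80; imaged beta-arrestin-GFP aggregate spots per cell after agonist stimulation; plate controls were LPI-stimulated DMSO wells for no effect and DMSO wells without LPI for full effect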
Conditions: U2OS GPR55 beta-arrestin-GFP translocation imaging, LPI antagonism; at 10 µM; hits give high values

Compared with CCN(C(=O)CSc1nnc(Nc2ccccc2C)s1)C1CCS(=O)(=O)C1 (stereo unspecified), Cc1nonc1NC(=O)CSc1nnc(N)s1 is lower in inhibition: 12.3% for the first, -5.8% for the second.

Compared with CC(C)C[C@H](NC(=O)Nc1ccccc1F)C(=O)O, CC(=O)C(Cl)C(=O)Nc1ccccc1 (stereo unspecified) is lower in inhibition: 2.2% for the first, -8.1% for the second.

Compared with CSc1ccc(CN(C)C(=O)c2cc(=O)c3ccccc3o2)cc1, Cc1ccc(-n2nc(C)c(=O)c(-c3ccccc3)c2NC(=O)C(C)C)cc1 is higher in inhibition: -0.8% for the first, 11.6% for the second.

Compared with COc1ccc(-c2csc(Nc3ccc(S(N)(=O)=O)cc3)n2)cc1, COc1ccc(-c2csc(Nc3ccc(S(=O)(=O)Nc4cc(C)on4)cc3)n2)cc1 is higher in inhibition: 4.6% for the first, 5.4% for the second.

First: COc1cc(NS(=O)(=O)c2ccc(Nc3nc(-c4ccccn4)cs3)cc2)nc(OC)n1
Second: COc1cc(NS(=O)(=O)c2ccc(Nc3nc(-c4cccc([N+](=O)[O-])c4)cs3)cc2)nc(OC)n1
The inhibition of the first is higher: 2.2% for the first, 0.2% for the second.

First: O=C1CC(N2CCN(c3ccccn3)CC2)C(=O)N1c1ccc(Cl)cc1 (stereo unspecified)
Second: COc1ccc(N2CCN(C(=O)Cn3ncc4c([nH]c5ccccc54)c3=O)CC2)cc1
The inhibition of the first is higher: -0.1% for the first, -7% for the second.

Compared with COCCn1c(SCC(=O)NC2CCCC2)nnc1-c1ccncc1, Cc1cccn2c(=O)c3cc(C(=O)NC4CCCC4)c(=N)n(C4CCCCC4)c3nc12 is higher in inhibition: 1.6% for the first, 19.8% for the second.

Compared with O=C(NCCc1ccc(Cl)cc1)c1cc2ccccn2n1, O=C(NCc1ccc2c(c1)OCO2)Nc1ccc(Cl)cc1 is lower in inhibition: 6.6% for the first, -2.2% for the second.

Going from COc1cccc(NC(=O)COC(=O)CC(NC(N)=O)c2ccc(Cl)cc2)c1 (stereo unspecified) to CC(=O)c1ccc(NC(=O)COc2ccccc2C(=O)Nc2ccc(C)cn2)cc1, the inhibition rises from -13.8% to 10%.

First: O=C(Nc1ccc(N2CCOCC2)cc1)c1cc(-c2ccncc2)nc2ccccc12
Second: COc1cc(-c2cc(C(=O)Nc3ccccc3N3CCOCC3)c3ccccc3n2)cc(OC)c1OC
The inhibition of the first is lower: 15.8% for the first, 17.1% for the second.

First: Cc1cc(NC(=O)CSc2nnc(C)o2)no1
Second: Cc1cc(NS(=O)(=O)c2ccc(NC(=O)C(C)Oc3ccc(C(C)C)cc3)cc2)no1 (stereo unspecified)
The inhibition of the first is higher: 4.5% for the first, -4.7% for the second.

Compared with Cc1cccc(Nc2nc(NCc3ccco3)c3ccccc3n2)c1, Cc1ccccc1Nc1nc(NCc2ccco2)c2ccccc2n1 is higher in inhibition: -2.1% for the first, 54.3% for the second.

Going from CNc1nc(NCc2ccccc2)c2ccccc2n1 to OCCNc1nc(NCc2ccccc2)c2ccccc2n1, the inhibition falls from 5.4% to -6.4%.

Compared with Fc1ccc(Nc2nc(NCc3ccco3)c3ccccc3n2)cc1, Cc1ccc(-c2nc(NCc3ccco3)c3ccccc3n2)cc1 is lower in inhibition: 60.1% for the first, 7.7% for the second.

Going from CC(C)CC1(C)NC(=O)N(Cc2cc([N+](=O)[O-])cc3c2OCOC3)C1=O (stereo unspecified) to CC[C@H](C)[C@@H](NC(=O)O[C@@H]1C(=O)c2cc(Br)ccc2O[C@H]1c1ccc2c(c1)OCO2)C(=O)OC, the inhibition rises from -6.2% to -3.7%.

Compared with CCCN(CC1CC1)C(=O)COC(=O)c1ccc(CNS(=O)(=O)c2ccc(F)c(Cl)c2)cc1, Cc1cc(C)nc(NS(=O)(=O)c2ccc(NC(=O)C3CC3)cc2)n1 is lower in inhibition: 0.7% for the first, 0% for the second.

First: c1ccc(OCCOc2ccccc2-c2nnco2)cc1
Second: O=C(Nc1ccccc1Cl)c1ccccc1
The inhibition of the first is lower: -6.8% for the first, 3.2% for the second.

First: Cc1ccc(-c2ccccc2[C@@H]2C[C@H]3CN(C)C(=O)[C@]34CCCN24)o1
Second: CC(C)(C)c1ccc(CN2C3=NCCCN3c3ccccc32)cc1
The inhibition of the first is lower: -2.8% for the first, 29.1% for the second.

First: CC(C)N(C=O)C1(C(=O)NC2CCCCC2)CCCCC1
Second: O=C(NC1CCCCC1)C(c1ccco1)N(C(=O)C(F)(F)F)C1CC1 (stereo unspecified)
The inhibition of the first is higher: 5.3% for the first, -2.5% for the second.

First: COc1ccc[nH]c1=O
Second: Cc1nc(C(Cl)(Cl)Cl)nc2[nH]ccc(=O)c12
The inhibition of the first is lower: 0.4% for the first, 4.1% for the second.

Going from CC(O)CNc1cnccn1 (stereo unspecified) to Cc1ccc(NC(=O)Nc2cnccn2)c(C)c1, the inhibition falls from 14.2% to 1.4%.

Compared with O=C(NCCN1CCNC1=O)C1CCC(=O)N(Cc2cccc(C(F)(F)F)c2)C1 (stereo unspecified), FC(F)(F)c1cccc(Cc2noc(CN3CCC(c4ccncc4)CC3)n2)c1 is higher in inhibition: -10.6% for the first, 5.1% for the second.

Going from Cc1ccc(NC(=S)NNC(=O)c2c([N+](=O)[O-])c(C)nn2C)cc1 to Cc1ccc(/C=N/Nc2nc(C)cc(C)n2)cc1, the inhibition rises from -1.6% to 0.6%.

Going from CN1C2CCC1/C(=C\c1ccccc1)C(=O)/C2=C\c1ccccc1 to CN1C2CCC1/C(=C\c1ccccc1Cl)C(=O)/C2=C\c1ccccc1Cl, the inhibition falls from 15.1% to -4.7%.

First: CC(C)(C)c1ccc(C(=O)Nc2ccc(C(=O)N3CCOCC3)cc2)cc1
Second: CC(C)(C)c1ccc(CN2C(=O)CSC2=O)cc1
The inhibition of the first is higher: 13% for the first, -2.7% for the second.

First: O=C(NCC(=O)N1CCN(S(=O)(=O)/C=C/c2ccccc2)CC1)c1ccc(Cl)cc1
Second: CC(C)(C)OC(=O)[C@H](Cc1ccccc1)NC(=O)c1nc[nH]c1C(=O)N1CCN(C(=O)OC(C)(C)C)CC1
The inhibition of the first is higher: 10.1% for the first, 4.7% for the second.

Going from CCN(CC)CCNC(=S)N1CCn2c(nc3ccccc32)C1 to CC(C)CNC(=S)N1CCC(c2nc(-c3ccc(F)cc3)no2)CC1, the inhibition rises from 3.9% to 6.8%.

First: CCOC(=O)c1c(C)n(C)c2ccc(OC)c(NC(=O)CN3CCC(C(=O)OCC)CC3)c12
Second: O=C(CN1CCN(C(=O)c2ccco2)CC1)Nc1ccc(F)cc1F
The inhibition of the first is lower: -6.7% for the first, 10.4% for the second.

First: CCOc1ccccc1NC(=O)Nc1ccc(Br)cn1
Second: O=C(Nc1ccccc1Cl)Nc1ccccc1Cl
The inhibition of the first is higher: 13.3% for the first, 1.2% for the second.

Going from CN(NC(=O)CN1C(=O)c2ccccc2C1=O)C1=NS(=O)(=O)c2ccccc21 to Cc1cccc(C)c1NC(=O)Cn1c(=O)c2cccn2c2ccccc21, the inhibition rises from -1.6% to 3.5%.

Compared with CC(C)C[C@H](NC(=O)c1[nH]cnc1C(=O)Nc1ccc(CNC(=O)OC(C)(C)C)cc1)C(=O)OCc1ccccc1, C[C@H](NC(=O)c1[nH]cnc1C(=O)Nc1ccc(CNC(=O)OC(C)(C)C)cc1)C(=O)OCc1ccccc1 is lower in inhibition: 7% for the first, 1.5% for the second.

First: C[C@H](NC(=O)c1nc[nH]c1C(=O)NCc1ccc(CNC(=O)OC(C)(C)C)cc1)C(=O)OC(C)(C)C
Second: CC(C)(C)OC(=O)NCc1ccc(CNC(=O)c2[nH]cnc2C(=O)N[C@@H](Cc2ccccc2)C(=O)OCc2ccccc2)cc1
The inhibition of the first is lower: 18.1% for the first, 35.5% for the second.

Compared with CC(C)(C)OC(=O)N1CCC(NC(=O)c2[nH]cnc2C(=O)N[C@@H](Cc2ccccc2)C(=O)OCc2ccccc2)CC1, CC(C(=O)Nc1ccccc1)C(=O)Nc1ccccc1 is lower in inhibition: 41.8% for the first, -4.5% for the second.

Going from CCN(CC)S(=O)(=O)c1cc(C(=O)Nc2cc(C)[nH]n2)ccc1Cl to Cc1cc(C)n(/C(=C\N(C)C)C(=O)c2ccc(Cl)cc2)n1, the inhibition falls from 17.6% to 6.9%.

Going from O=C(NNc1c(Cl)cccc1Cl)c1ccno1 to O=C(O)c1ccccc1NCc1ccsc1, the inhibition falls from 5% to -6.3%.

First: O=C(Nc1ccccc1)C(Cl)C(=O)c1ccccc1 (stereo unspecified)
Second: Cc1cccc(C)c1NC(=O)C(Cl)C(=O)c1ccccc1 (stereo unspecified)
The inhibition of the first is higher: 6.1% for the first, 2.5% for the second.

Compared with COc1cccc(-c2csc(N3CCN(Cc4ccccc4)CC3)n2)c1, Cc1cccn2c(=O)c(/C=C(\C#N)S(=O)(=O)c3ccccc3)c(N3CCN(Cc4ccccc4)CC3)nc12 is higher in inhibition: -6.9% for the first, 22.8% for the second.

Compared with COc1ccc(OC)c(/C=C/C(=O)Nc2cccc(S(=O)(=O)N3CCCC3)c2)c1, O=C(COC(=O)c1cc(=O)[nH]c(=O)[nH]1)Nc1cccc(S(=O)(=O)N2CCCCC2)c1 is lower in inhibition: -3.3% for the first, -7.4% for the second.

First: Cc1cc2c(cc1S(=O)(=O)Nc1ccc(F)cc1)n(C)c(=O)c(=O)n2C
Second: Cc1cc2c(cc1S(=O)(=O)Nc1cccc(F)c1)n(C)c(=O)c(=O)n2C
The inhibition of the first is higher: 9.6% for the first, -13.1% for the second.

Compared with Cc1cccn2c(=O)c3cc(C(=O)NCc4ccco4)c(=N)n(C(C)C)c3nc12, Cc1cccn2c(=O)c3cc(C(=O)NCc4ccco4)c(=N)n(C4CCCCC4)c3nc12 is higher in inhibition: 45.5% for the first, 50% for the second.

Compared with N=c1c(C(=O)NC2CCCC2)cc2c(=O)n3ccccc3nc2n1C1CCCC1, N=c1c(C(=O)NCc2ccco2)cc2c(=O)n3ccccc3nc2n1C1CCCC1 is lower in inhibition: 8.6% for the first, 7.5% for the second.

Going from Cc1ccc2nc3c(cc(C(=O)NCc4ccco4)c(=N)n3Cc3ccco3)c(=O)n2c1 to COC(CNC(=O)c1ccc(CS(=O)(=O)c2ccc(Br)cc2)o1)OC, the inhibition falls from 23.2% to -14.8%.

Compared with CCCc1nnc2n1N=C(c1ccc(-c3cc(Cl)ccc3Cl)o1)CS2, CC(=O)O[C@@H]1[C@H]2[C@@H](C[C@@H](C)[C@@H]3C=CC(=O)[C@@]13C)OC(=O)[C@@H]2C is lower in inhibition: -0.8% for the first, -2% for the second.

Compared with CC(=O)O[C@@H]1[C@H]2[C@@H](C[C@@H](C)[C@@H]3CCC(=O)[C@@]13C)OC(=O)[C@@H]2C, C[C@@H]1C[C@@H]2OC(=O)[C@]3(C)[C@H]2[C@@H](OC3(C)O)[C@]2(C)C(=O)C=C[C@H]12 (stereo partly specified) is lower in inhibition: 6.6% for the first, 6.3% for the second.

In the case of C=C1C(=O)O[C@H]2C[C@]3(C)C([C@@H](OC(=O)/C(C)=C/C)[C@H]12)[C@](C)(O)CC[C@H]3O (stereo partly specified), the inhibition is reported as 10.2%.

c1ccc(CNc2nc(NCc3ccccc3)c3ccccc3n2)cc1 was tested, and the inhibition was 72% (active).
With c1ccc(Nc2nc(NCc3ccco3)c3ccccc3n2)cc1 the inhibition was 73.7% (active).
